Records with an inconclusive call do not appear. Active and inactive are the calls of the source. Calls come from the whole dose curve; as a rule, active = well fitted inhibition curve with a large enough effect; inconclusive = small, poorly fitted or top-dose-only effect; inactive = no such curve, though single readings can be large or run the other way.

40 compounds from PubChem BioAssay AID1224858 (National Center for Advancing Translational Sciences (NCATS), 2016) can be followed below.

A short description of this assay: Confirmation assay for measurement of the activity of small molecule inhibitors on Zika virus induced Caspase-3 activity in human astrocytes. The following applies: ZIKV-induced caspase-3/7 luminescence, 6 h; series mostly up to 46.1 µM; activity, negative = inhibition: at the top concentration. An excerpt:
National Center for Advancing Translational Sciences [NCATS] Johns Hopkins University School of Medicine Florida State University Assay Overview: Increase in the Caspase-3 activity indicates an activation of apoptosis cell death pathway caused by Zika virus infection in certain types of neuronal cells including human neural progenitor cells (hNPCs), astrocytes, and astrocytoma cell line (SNB-19). This cell-based caspase-3 activity assay measures the increased caspase-3 activity in the human astrocytes after a 6-hour Zika virus infection with a luminescence readout. A decrease in the luminescence signal in this assay by small molecule treatment indicates an inhibitory effect of that small molecule on the Zika virus induced caspase-3 activity that may correlate with its effect on reduction of Zika virus caused cell death.
Assay Protocol Summary: The medium for astrocytes contains AM basal medium (ScienCell, Cat.# 1801), AGS (ScienCell, Cat.# 1801), 10% FBS, and 1% Pen/Strep. A Caspase-Glo 3/7 assay kit (catalog number G8092; Promega, Madison, WI) was used to detect caspase-3 activity induced by Zika virus infection in human cells. The reagent mixture was reconstituted as described in the protocol from the manufacturer. Polystyrene tissue culture treated and PDL coated white plates were obtained from Greiner Bio-One (Monroe, NC). Cells were seeded in 384- or 1536-well assay plates and cultured at 37 C with 5% CO2 for 16 to 20 hours. The typical cell seeding density in the 1536-well plate assay is 350 cells/well in 3 ul medium for astrocytes in tissue culture treated plates. Compounds were added to cells and incubated for one hour before addition of ZIKV solution to cells (2 FFU/cell). After incubation at 37 C with 5% CO2 for 6 hours, the reagent mixture of Caspase-Glo 3/7 assay kit was added to each well, followed by incubation at room temperature for 30 minutes. The luminescence intensity of the assay plates was measured using a ViewLux plate reader (PerkinElmer). Data were normalized by using the cell-containing wells without ZIKV as a negative control (0% induction of caspase 3/7 activity) and wells containing ZIKV infected cells (Caspase-3 activity induced) as a positive control (100% induction of caspase 3 activity). The percentage inhibitions of the increased Caspase-3 activity by small molecule inhibitors were then calculated.
In the case of `O=C(/C=C/c1ccccc1)NCCO`, the “activity, negative = inhibition” value was -18.6% (inactive).
Consider `O=C(Oc1ccccc1)c1cccc(C(=O)Oc2ccccc2)c1`, for which the Potency is 6.31 µM (active).
In the case of `CCCCCCCC/C=C/C(=O)O`, the “activity, negative = inhibition” value was -26.5% (inactive).
As to `CC(=C(CCOC(=O)C(C)C)SSC(CCOC(=O)C(C)C)=C(C)N(C=O)Cc1cnc(C)nc1N)N(C=O)Cc1cnc(C)nc1N`, the “activity, negative = inhibition” value was -20.1% (inactive).
Same read-out and setting: the same measure for `CC1(C)Cc2c(sc(NC(=S)NC(=O)c3ccccc3)c2C(=O)O)CO1`: 11.8% (inactive).
For `COc1cccc(-c2ccc(NC(=O)C3=C(C(=O)O)CCC3)c(F)c2)c1`, the Potency is 2.45 µM (active).
Take `Cc1nc(-c2ccc(OCC(C)C)c(C#N)c2)sc1C(=O)O`: the Potency is 2.18 µM (active).
Take `Cc1ccc(O)c(-n2nc3ccccc3n2)c1`: the Potency was 7.74 µM (active).
As for `Nc1ccc(O)c(C(=O)O)c1`, the “activity, negative = inhibition” value is -0.275% (inactive).
As to `Cc1cccc(/C=C/c2ccccc2)n1`, the Potency is 10.9 µM (active).
Still for that read-out and setting: the same measure for `O=C(Nc1cc2cc[nH]c2cn1)c1ccccc1`: 4.35 µM (active).
As for `O=C(O)[C@H](CC(=O)N1C[C@@H]2CCCC[C@H]2C1)Cc1ccccc1`, the “activity, negative = inhibition” value is 1.15% (inactive).
Still for that read-out and setting: the same measure for `O=c1cc(-c2ccccc2)oc2cc(O)c(O)c(O)c12`: -14% (inactive).
In the case of `CC(C(=O)O)c1ccc(C(=O)c2ccccc2)s1` (stereo not given), the Potency is 6.15 µM (active).
Still for that read-out and setting: the value for `COCCn1c2c([n+](Cc3cnccn3)c1C)C(=O)c1ccccc1C2=O` was 5.48 µM (active); that for `CC(C)Oc1ccc2c(=O)c(-c3ccccc3)coc2c1` was 10.9 µM (active); that for `CC(=O)Nc1ccc([C@H](C)C(=O)Nc2ncc(C(C)C)s2)cc1` was 10.9 µM (active).
`N[C@H](CSC(c1ccccc1)(c1ccccc1)c1ccccc1)C(=O)O`: the “activity, negative = inhibition” value was 17.5% (inactive).
Take `O=C(Nc1ccc([N+](=O)[O-])cc1Cl)c1cc(Cl)ccc1O`: the Potency was 1.73 µM (active).
Same read-out and setting: the same measure for `Nc1ccc(-c2ccc3ccccc3n2)cc1`: 4.35 µM (active).
As for `CCCCCNC(=O)N1CCC(CN(Cc2ccc(Cl)cc2)Cc2ccc([N+](=O)[O-])s2)C1` (stereo not given), the “activity, negative = inhibition” value was 17.4% (inactive).
Same read-out and setting: the same measure for `Cc1[nH]c(C=C2C(=O)Nc3ccccc32)c(C)c1CCC(=O)O`: -2.09% (inactive); for `CC(=NNC(=S)N1CCC1)c1ccccn1`: 48.5% (inactive).
With `Oc1cc(O)cc(/C=C/c2ccc(O)c(O)c2)c1`, the Potency is 6.9 µM (active).
Same read-out and setting: the same measure for `c1ccc2[nH]c(-c3cscn3)nc2c1`: 9.75 µM (active); for `Cc1oncc1C(=O)Nc1ccc(C(F)(F)F)cc1`: 3.88 µM (active); for `COc1ccc(-c2coc3cc(O)ccc3c2=O)cc1`: 15.5 µM (active).
Still for that read-out and setting: the value for `Nc1ccc(N=Nc2ccccc2)c(N)n1` was 15.5 µM (active); that for `O=C(O)c1cc([N+](=O)[O-])ccc1NCCCc1ccccc1` was 8.69 µM (active).
Take `CCCCCCCCCCCC(=O)[O][Sn]([CH2]CCC)([CH2]CCC)[O]C(=O)CCCCCCCCCCC`: the “activity, negative = inhibition” value is -15% (inactive).
On the same count and under the same terms, the same measure for `C[C@@H](O[C@H]1OCCN(Cc2n[nH]c(=O)[nH]2)[C@@H]1c1ccc(F)cc1)c1cc(C(F)(F)F)cc(C(F)(F)F)c1`: 123% (inactive).
As to `c1ccc(CCNc2nc(-c3ccccc3)cs2)cc1`, the Potency is 10.9 µM (active).
On the same count and under the same terms, the value for `COc1ccc(-c2cc(=O)c3c(O)cc(O)cc3o2)cc1O` was 13.8 µM (active); that for `CC(C)(C)COc1ccc(-n2cc(C(=O)O)cn2)cc1C#N` was 7.08 µM (active).
Still for that read-out and setting: the same measure for `O=C1C(Cl)=C(NCCN2CCOCC2)C(=O)c2ncccc21`: 6.15 µM (active).
For `CCCC(=O)OC[C@@H](OC(=O)CCC)[C@@H](OC(=O)CCC)[C@H](Cn1c2nc(=O)[nH]c(=O)c-2nc2cc(C)c(C)cc21)OC(=O)CCC`, the “activity, negative = inhibition” value is -26.4% (inactive).
Still for that read-out and setting: the same measure for `Nc1cc(C(F)(F)F)ccc1S`: -8.2% (inactive).
Take `O=C(Nc1ccc(C(=O)O)c(O)c1)c1ccccc1`: the Potency was 4.89 µM (active).
As to `CN(C)c1ccc(/C=C2\C(=O)Nc3ccccc32)cc1`, the Potency is 8.69 µM (active).
Still for that read-out and setting: the same measure for `CCN(CC)c1ccc(C(=C2C=CC(=[N+](CC)CC)C=C2)c2cc(S(=O)(=O)O)ccc2S(=O)(=O)[O-])cc1`: 7.74 µM (active).
